# Laboratory results taken from the supplement of paper PMC8728848.
# Many of the other results were omitted from the sample, so the strongest signals are more common in it than they were.
# B1: Siglec-E (Mus musculus), Q91Y57 (protein)
# chain: MLLLLLLLLLWGIKGVEGQNPQEVFTLNVERKVVVQEGLCVLVPCNFSYLKKRLTDWTDSDPVHGFWYREGTDRRKDSIVATNNPIRKAVKETRNRFFLLGDPWRNDCSLNIREIRKKDAGLYFFRLERGKTKYNYMWDKMTLVVTALTNTPQILLPETLEAGHPSNLTCSVPWDCGWTAPPIFSWTGTSVSFLSTNTTGSSVLTITPQPQDHGTNLTCQVTLPGTNVSTRMTTRLNVSYAPKNLTVTIYQGADSVSTILKNGSSLPISEGQSLRLICSTDSYPPANLSWSWDNLTLCPSKLSKPGLLELFPVHLKHGGVYTCQAQHALGSQHISLSLSPQSSATLSEMMMGTFVGSGVTALLFLSVCILLLAVRSYRRKPARPAVVAPHPDALKVSVSQNPLVESQADDSSEPLPSILEAAPSSTEEEIHYATLSFHEMKPMNLWGQQDTTTEYSEIKFPQRTAWP
# How the values were obtained:
# Assay in all cases: glycan array binding signal (z-score within array); higher = stronger binding
# Details in all cases: glycan notation: IUPAC condensed, linker removed
# Glc(b1-4)Glc = molecular target: Glc(b1-4)Glc
# Procedure, shortened: (§1)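 The binding signal is a Z-score computed within each array and averaged over linkers. Arrays of the same protein sequence at different concentrations or buffers were also averaged together. Data originate from 3228 arrays in the Consortium for Functional Glycomics database, kept only where the protein sequence was available.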
# [1] = molecular target: GlcNAc(a1-4)Gal(b1-4)GlcNAc
# Procedure, shortened: as §1
# [2] = molecular target: GlcNAc(b1-2)Gal(b1-3)GalNAc
# Procedure, shortened: as §1
# [3] = molecular target: GlcNAc(b1-2)Man(a1-3)[GlcNAc(b1-2)Man(a1-6)]Man(b1-4)GlcNAc(b1-4)GlcNAc
# Procedure, shortened: as §1
# [4] = molecular target: GlcNAc(b1-3)Gal(b1-4)GlcNAc(b1-3)Gal(b1-4)GlcNAc(b1-2)[GlcNAc(b1-3)Gal(b1-4)GlcNAc(b1-3)Gal(b1-4)GlcNAc(b1-6)]Man(a1-6)[GlcNAc(b1-3)Gal(b1-4)GlcNAc(b1-3)Gal(b1-4)GlcNAc(b1-2)Man(a1-3)]Man(b1-4)GlcNAc(b1-4)[Fuc(a1-6)]GlcNAc
# Procedure, shortened: as §1
# [5] = molecular target: GlcNAc(b1-3)[GlcNAc(b1-6)]GalNAc
# Procedure, shortened: as §1
# [6] = molecular target: Man(a1-2)Man(a1-3)[Man(a1-6)]Man(a1-6)[Man(a1-2)Man(a1-3)]Man(b1-4)GlcNAc(b1-4)GlcNAc
# Procedure, shortened: as §1
# MurNAc(b1-4)GlcNAc = molecular target: MurNAc(b1-4)GlcNAc
# Procedure, shortened: as §1
# Neu5Ac(a2-3)Gal = molecular target: Neu5Ac(a2-3)Gal
# Procedure, shortened: as §1
# [7] = molecular target: Neu5Ac(a2-3)Gal(b1-3)GalNAc(b1-4)[Neu5Ac(a2-8)Neu5Ac(a2-3)]Gal(b1-4)Glc
# Procedure, shortened: as §1
# [8] = molecular target: Neu5Ac(a2-3)Gal(b1-3)GlcNAc(b1-2)Man(a1-3)[Neu5Ac(a2-3)Gal(b1-3)GlcNAc(b1-2)Man(a1-6)]Man(b1-4)GlcNAc(b1-4)GlcNAc
# Procedure, shortened: as §1
# [9] = molecular target: Neu5Ac(a2-3)Gal(b1-3)GlcNAc(b1-3)GalNAc
# Procedure, shortened: as §1
# [10] = molecular target: Neu5Ac(a2-3)Gal(b1-3)[Fuc(a1-4)]GlcNAc(b1-3)Gal(b1-4)[Fuc(a1-3)]GlcNAc
# Procedure, shortened: as §1
# Neu5Ac(a2-3)Gal(b1-4)Glc = molecular target: Neu5Ac(a2-3)Gal(b1-4)Glc
# Procedure, shortened: as §1
# [11] = molecular target: Neu5Ac(a2-3)Gal(b1-4)GlcNAc(b1-3)Gal(b1-4)GlcNAc(b1-3)[Neu5Ac(a2-3)Gal(b1-4)GlcNAc(b1-3)Gal(b1-4)GlcNAc(b1-6)]GalNAc
# Procedure, shortened: as §1
# [12] = molecular target: Neu5Ac(a2-3)Gal(b1-4)[Fuc(a1-3)]GlcNAc(b1-3)Gal(b1-4)[Fuc(a1-3)]GlcNAc(b1-3)Gal(b1-4)[Fuc(a1-3)]GlcNAc
# Procedure, shortened: as §1
# [13] = molecular target: Neu5Ac(a2-3)Gal6S(b1-4)GlcNAc
# Procedure, shortened: as §1
# [14] = molecular target: Neu5Ac(a2-3)[GalNAc(b1-4)]Gal(b1-4)Glc
# Procedure, shortened: as §1
# [15] = molecular target: Neu5Ac(a2-3)[GalNAc(b1-4)]Gal(b1-4)GlcNAc(b1-3)GalNAc
# Procedure, shortened: as §1
# [16] = molecular target: Neu5Ac(a2-6)Gal(b1-4)GlcNAc(b1-2)Man(a1-3)Man(b1-4)GlcNAc(b1-4)GlcNAc
# Procedure, shortened: as §1
# Neu5Ac(a2-6)GalNAc = molecular target: Neu5Ac(a2-6)GalNAc
# Procedure, shortened: as §1
# [17] = molecular target: Neu5Ac(a2-8)Neu5Ac(a2-3)Gal(b1-3)GalNAc(b1-4)[Neu5Ac(a2-8)Neu5Ac(a2-3)]Gal(b1-4)Glc
# Procedure, shortened: as §1
# [18] = molecular target: Neu5Gc(a2-3)Gal(b1-3)[Fuc(a1-4)]GlcNAc
# Procedure, shortened: as §1
binder,measurement,setting,value
B1,glycan array binding signal (z-score),Glc(b1-4)Glc,-0.196
same,glycan array binding signal (z-score),[1],-0.41
same,glycan array binding signal (z-score),[2],-0.364
same,glycan array binding signal (z-score),[3],-0.12
same,glycan array binding signal (z-score),[4],-0.336
same,glycan array binding signal (z-score),[5],-0.05
same,glycan array binding signal (z-score),[6],-0.61
same,glycan array binding signal (z-score),MurNAc(b1-4)GlcNAc,-0.464
same,glycan array binding signal (z-score),Neu5Ac(a2-3)Gal,-0.19
same,glycan array binding signal (z-score),[7],0.68
same,glycan array binding signal (z-score),[8],6.41
same,glycan array binding signal (z-score),[9],-0.226
same,glycan array binding signal (z-score),[10],-0.475
same,glycan array binding signal (z-score),Neu5Ac(a2-3)Gal(b1-4)Glc,3.95
same,glycan array binding signal (z-score),[11],-0.335
same,glycan array binding signal (z-score),[12],-0.568
same,glycan array binding signal (z-score),[13],-0.532
same,glycan array binding signal (z-score),[14],-0.34
same,glycan array binding signal (z-score),[15],-0.355
same,glycan array binding signal (z-score),[16],-0.181
same,glycan array binding signal (z-score),Neu5Ac(a2-6)GalNAc,-0.32
same,glycan array binding signal (z-score),[17],0.342
same,glycan array binding signal (z-score),[18],0.48
